# Reference: ChEMBL document CHEMBL4513216, “Probing the Open Global Health Chemical Diversity Library for Multistage-Active Starting Points for Next-Generation Antimalarials” (ACS Infect Dis, 2020)
# The campaign covered roughly 68,000 compounds. About 2,700 (4%) showed an effect of 50% or more. This is one part of a sample in which strong results are shown more often than they occur.
# System: Plasmodium berghei
# Test: Screen against P. berghei liver stage (PbLuc), transformed with Luciferase, at 2uM
# Type: functional, HepG2
# Details: tested at 2 uM
row,Structure (SMILES),INHIBITION [%]
1,c1c(CN2CCCC2)nc2n1CCN(CC1CC1)C2,-33.57
2,CC(=O)N1CC2(CCCC2)c2ccccc21,3.01
3,COCCN1CCCC2(CCN(c3nccc4ccccc34)C2)C1=O (stereo not given),50.61
4,Cc1csc(CN(C)C(=O)Nc2cc(F)cc(N3CCCC3)c2)n1,0.12
5,COc1ccc(C[C@H]2CN(C3CCOCC3)CC[C@H]2OCC2CC2)cc1,68.29
6,CNC(=O)[C@@H](c1ccccc1OC)N1CCC[C@H]1C(=O)N1CCC1,-20.89
7,Cc1occc1C(=O)N1CC[C@@H](N2CCOCC2)[C@@H]1Cc1ccccc1,-23.67
8,O=C(c1cccc(O)c1)N1CCN(Cc2nnc(C3CCC3)o2)CC1,1.41
9,CC1(NC(=O)CC2CCc3ccccc32)CCOCC1 (stereo not given),60.15
10,CCCn1nccc1NC(=O)CN1CCC[C@H]1CO,13.53
11,CCn1nc(CC(C)C)cc1C(=O)NCc1c(C)cc(C)nc1OC,39.16
12,c1cc(-c2c[nH]c([C@@H]3COCCN3C3CCOCC3)n2)ccn1,30.63
13,CC(O)CN1CCC(CNCc2cccc(C(F)(F)F)c2)CC1 (stereo not given),-32.84
14,Cc1oc(-c2nc(C#N)c(N(C)C)o2)cc1S(=O)(=O)N1CCCC1,-20.66
15,Cc1cccc(-c2nc(C)nn2CC(=O)NCC(C)C)c1,-9.49
16,CN1CCC(N(C)C[C@H]2CC[C@@H](Cc3cccc(O)c3)O2)CC1,-66.38
17,CCCc1noc(C(C)S(=O)(=O)Cc2nc(C3CC3)no2)n1 (stereo not given),-7.66
18,Cc1cc(C(F)(F)F)nc(C2COCCN2S(C)(=O)=O)n1 (stereo not given),6.64
19,Cc1cc(-c2cnn(CCNC(=O)c3cc[nH]n3)c2C2CC2)on1,-2.47
20,O=C(c1ccco1)N1Cc2cnn(CC3CC3)c2C(COCC2CC2)C1 (stereo not given),14.09
21,CC(=O)N1CCO[C@@H]2CN(S(=O)(=O)c3ccc(C)cc3)CC[C@@H]2C1,-24.35
22,CC(C)n1nc(CN2CCOCC2)c2c1CN(Cc1ccsc1)C2,72.91
23,Cc1cc(C)n(C2CCCN(C(=O)Cc3ccc(C#N)cc3)C2)n1 (stereo not given),-11.34
24,Cc1cccc(CN2C[C@@H]3COC[C@]3(CNC(=O)C3CC3)C2)c1,-2.81

row,Structure (SMILES),INHIBITION [%]
1,Cn1c(CCNC(=O)Nc2cn[nH]c2)nc2ccc(F)cc21,55.36
2,O=C(Nc1cnc2n1CCCC2)c1cccc(NC(=O)C2CCCC2)c1,22
3,N[C@@H]1CCC[C@@H](Oc2ccc(F)cc2Oc2cccc(F)c2)[C@@H]1O,35.73
4,Cc1ccc(C(=O)N2CCC(Oc3cccc(C)c3C)CC2)c(=O)[nH]1,7.64
5,CC(=O)N1CCN(CC(C)(O)c2cccc(C(F)(F)F)c2)CC1 (stereo not given),1.63
6,COCC[C@]1(O)CCN(S(=O)(=O)c2ccc(C)cc2OC)C[C@H]1C,69.67
7,CCn1cnnc1CNC(=O)N(C)Cc1cccc(OC(F)F)c1,64.16
8,CCOCCN1CCN(Cc2cccc(C(=O)N(C)C)c2)CC1CC (stereo not given),50.05
9,Cc1cnc(CN(Cc2ccc(Cl)s2)C2CCN(C)C2)o1 (stereo not given),14.83
10,CC(C)(O)CSCCNC(=O)c1ccc(F)cc1Cl,58.69
11,N#Cc1cccc(OCCN2CCCC2C(=O)N2CCSCC2)c1 (stereo not given),9.04
12,COc1cccc(CC2(C(=O)O)CCN(c3ccc(Cl)cn3)CC2)c1,7.67
13,CCn1nc(C)cc1S(=O)(=O)N1CCC2(CCCN(C(C)C)C2=O)C1 (stereo not given),55.36
14,CCOc1ccc(NC2CCN(C3CC3)C2=O)cn1 (stereo not given),-13.8
15,CCOC(=O)c1n[nH]cc1CN1CCOC(Cc2ccccc2)C1 (stereo not given),-30.18
16,Cc1ncc(CNCC(C)O)c2cc(C(=O)c3ccc(Br)cc3)oc12 (stereo not given),-4.01
17,CC1CN(CCC(=O)NCCc2cccnc2)Cc2ccccc2O1 (stereo not given),52.3
18,Nc1cc(N2CCC(c3cc(Cc4ccccc4)n[nH]3)CC2)ccn1,60.35
19,COc1ccc2c(ccn2CCC(=O)/N=c2\[nH]nc(C3CCCO3)s2)c1 (stereo not given),1.57
20,Cn1ccc(NC(=O)CN2C[C@@H]3CC[C@H]2CN(Cc2ccccn2)C3)n1,52.98
21,COCc1nc(C(=O)N2CCCC(n3ccnc3)C2)cs1 (stereo not given),28.54
22,Cn1ccc(CN2CCC(NC(=O)NC3CCCCC3)CC2)cc1=O,54.85
23,COC(=O)[C@H]1C[C@@H](O)CCN1S(=O)(=O)c1cc(C)c(Cl)cc1C,26.51
24,c1nc(N2CCCC(Cn3cncn3)C2)c2sccc2n1 (stereo not given),68.24

row,Structure (SMILES),INHIBITION [%]
1,Nc1nccc(NCc2cc3n(n2)CCCN(C(=O)C2CCC2)C3)n1,4.47
2,CC(C)=CCN1CCN(CCCc2ccccc2)[C@H]2CS(=O)(=O)C[C@H]21,7.29
3,COc1ccc(CCC(=O)NC2CCC(O)CC2)cc1OC (stereo not given),-59.24
4,CC(C)OCC(=O)N1CCCN(Cc2ccc(C#N)cc2)CC1,2.08
5,Cc1nc[nH]c1CN1CCCn2nc(CN3CCC(F)(F)CC3)cc2C1,8.48
6,COCc1ncc(CN2CCC3(CCNCC3)CC2)cn1,-8.84
7,O=C(c1cc(C2CC2)[nH]n1)N1CCN(Cc2ccc(Cl)cc2)CC1,59.99
8,CC(O)(CNC(=O)c1c(F)cccc1Cl)C1CC1 (stereo not given),-21.74
9,O=C1CC(NS(=O)(=O)c2ccc(F)c(Cl)c2)CN1 (stereo not given),-15.08
10,NC(=O)c1ccc(NC2CCOC3(CCCC3)C2)nn1 (stereo not given),-0.45
11,O=C(c1cnccn1)N1CCN2C[C@H](OCc3ccccc3F)C[C@H]2C1,-6.88
12,CC[C@@H](c1ccccc1)n1c(CCN)n[nH]c1=O,31.69
13,CCS(=O)(=O)N1Cc2ncn(CC3CC3)c2C(COC)C1 (stereo not given),26.19
14,O=C1CN(C(=O)CNC(CC(F)(F)F)c2ccc(F)cc2)CCN1 (stereo not given),7.05
15,Cc1ccc(CN2CCC3(CC(C(=O)NC4CCC4)=NO3)C2)o1 (stereo not given),-27.21
16,Cc1ccc(C)c(NC(=O)Cn2nc(C)c(C#N)c2N)c1,-15.17
17,COCCNc1ncc(-c2cc(C)no2)c(-c2ccco2)n1,-29.24
18,Cc1ccc(C(=O)Oc2cc(=O)n3cccc(C)c3n2)cc1,-38.95
19,CCOc1cccc(C(=O)N2CCN(c3nccc(OC)n3)CC2)c1,8.37
20,Cc1cc2c(N)nc(=O)n(CC(=O)Nc3cccc(Cl)c3)c2s1,6.05
21,Cc1cccc(C2CCCN2C(=O)CN(C)S(C)(=O)=O)c1C (stereo not given),-73.81
22,O=c1[nH]c(-c2cccnc2)nc2c1CCN(S(=O)(=O)N1CCCC1)C2,-15.3
